Laboratory results: PubChem BioAssay AID1159580 (chemical genetic matrix, 2015)
“And” between values parts separate entries of the source, which are not always exact repeats. Equal entries are not always repeated. Out of some 5,500 compounds screened, about 2,000 (36%) were called active. About 18% were inconclusive and are not listed. Cut-off read from the data, not from the text of the source: active = normalized growth mostly below about 0.91 (no sharp cut-off); inconclusive = no clear call, values can overlap the other calls; inactive = mostly above about 0.92. Some of the results follow.

Experiment: chemical genetic growth profiling, strain panel (AID 1159580);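 note: tested at 20 µM; growth read once vehicle control cultures reached saturation at 30 °C; 1 = growth at the plate median or of vehicle wells; lower values mean less growth of the strain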
Conditions: S. cerevisiae deletion strains, growth OD

Measured: normalized growth

Nc1ccc(C(=O)O)c(O)c1
inactive: locus YAL021C, strain ccr4, hits give low values 0.972 | locus YAL026C, strain drs2, hits give low values 1 | locus YAL030W, strain snc1, hits give low values 1 | locus YBL061C, strain skt5, hits give low values 0.989 | locus YBR009C, strain hhf1, hits give low values 1.02 | locus YBR021W, strain FUR4, hits give low values 1.01 | locus YBR023C, strain chs3, hits give low values 0.984 | locus YBR171W, strain sec66, hits give low values 0.98 | locus YBR229C, strain ROT2, hits give low values 1 | locus YBR231C, strain swc5, hits give low values 1 | locus YBR279W, strain paf1, hits give low values 0.996 | locus YCL011C, strain gbp2, hits give low values 0.991 | locus YCL016C, strain dcc1, hits give low values 0.965 | locus YCL029C, strain bik1, hits give low values 0.997 | locus YCL061C, strain MRC1, hits give low values 0.979 | locus YCL069W, strain vba3, hits give low values 0.99 | locus YCR088W, strain abp1, hits give low values 0.997 | locus YDL005C, strain med2, hits give low values 0.989 | locus YDL035C, strain GPR1, hits give low values 1.02 | locus YDL040C, strain nat1, hits give low values 0.99 | locus YDL074C, strain BRE1, hits give low values 1.01 | locus YDL101C, strain DUN1, hits give low values 1.01 | locus YDL134C, strain PPH21, hits give low values 1 | locus YDL185W, strain tfp1, hits give low values 1 | locus YDL192W, strain arf1, hits give low values 0.994 | locus YDR001C, strain nth1, hits give low values 0.989 | locus YDR069C, strain doa4, hits give low values 1 | locus YDR101C, strain arx1, hits give low values 1.01 | locus YDR137W, strain rgp1, hits give low values 0.959 | locus YDR150W, strain NUM1, hits give low values 1.01 | locus YDR159W, strain sac3, hits give low values 1.02 | locus YDR162C, strain NBP2, hits give low values 1.01 | locus YDR195W, strain ref2 0.996 | locus YDR297W, strain sur2, hits give low values 1.01 | locus YDR318W, strain mcm21, hits give low values 1.01 | locus YDR334W, strain swr1, hits give low values 0.98 | locus YDR335W, strain msn5, hits give low values 0.993 | locus YDR388W, hits give low values 1 | locus YDR392W, strain spt3, hits give low values 0.931 | locus YDR502C, strain sam2, hits give low values 0.998 | locus YEL003W, strain gim4, hits give low values 1.02 | locus YEL037C, strain rad23, hits give low values 1 | locus YEL061C, strain CIN8 (second series), hits give low values 0.994 | locus YEL061C, strain CIN8, hits give low values 1.01 | locus YER015W, strain faa2, hits give low values 0.999 | locus YER016W, strain bim1, hits give low values 1 | locus YER110C, hits give low values 1 | locus YER111C, strain swi4, hits give low values 0.984 | locus YER155C, strain BEM2 (second series), hits give low values 1 | locus YER155C, strain BEM2, hits give low values 1 | locus YER167W, strain BCK2, hits give low values 1.01 | locus YFR010W, strain ubp6, hits give low values 1 | locus YGL078C, strain dbp3, hits give low values 0.995 | locus YGL086W, strain mad1, hits give low values 0.997 | locus YGL167C, strain pmr1, hits give low values 0.992 | locus YGL173C, strain kem1, hits give low values 0.99 | locus YGL227W, strain vid30, hits give low values 0.991 | locus YGL240W, strain doc1, hits give low values 0.997 | locus YGL248W, strain PDE1, hits give low values 0.999 | locus YGL253W, strain hxk2, hits give low values 0.978 | locus YGR135W, strain pre9, hits give low values 0.993 | locus YGR252W, strain gcn5, hits give low values 0.959 | locus YHR013C, strain ard1, hits give low values 0.961 | locus YHR027C, strain rpn1, hits give low values 0.997 | locus YHR030C, strain SLT2, hits give low values 0.974 and 1.01 and 1.07 | locus YHR079C, strain IRE1 (second series), hits give low values 1 | locus YHR079C, strain IRE1, hits give low values 1.02 and 1.04 | locus YHR094C, strain hxt1, hits give low values 0.997 | locus YHR129C, strain ARP1, hits give low values 1.01 | locus YHR142W, strain chs7, hits give low values 0.964 | locus YHR200W, strain rpn10, hits give low values 0.999 | locus YIL066C, strain RNR3, hits give low values 1.03 | locus YIL073C, strain SPO22, hits give low values 1.04 | locus YIL125W, strain kgd1, hits give low values 1 | locus YIR030C, strain dcg1, hits give low values 1 | locus YJL092W, strain hpr5, hits give low values 0.984 | locus YJL095W, strain BCK1 (second series), hits give low values 0.997 | locus YJL095W, strain BCK1, hits give low values 0.994 and 1.01 and 1.04 | locus YJL115W, strain asf1, hits give low values 0.99 | locus YJL129C, strain trk1, hits give low values 0.968 | locus YJL134W, strain LCB3, hits give low values 1.01 | locus YJL154C, strain vps35, hits give low values 0.99 | locus YJL164C, strain tpk1, hits give low values 1.01 | locus YJL166W, strain qcr8, hits give low values 0.962 | locus YJL168C, strain set2, hits give low values 1 | locus YJL187C, strain SWE1 (second series), hits give low values 1.01 | locus YJL187C, strain SWE1, hits give low values 0.999 | locus YJR043C, strain POL32, hits give low values 1.01 | locus YJR066W, strain TOR1, hits give low values 0.963 and 0.985
